The results in this text go back to PubChem BioAssay AID651692 (Broad Institute, 2012).

Structures are written as SMILES. Results with a measured potency or affinity are listed apart. Active and inactive are the calls of the source.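 How the source made its calls: active means fitted half-maximal concentration for loss of cell signal no higher than twice the top valid tested concentration; inconclusive means flat curve at 30 to 70% inhibition, or poor fit; inactive means flat within 30%, signal rise, or potency above limit.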

The nature of this experiment: MDA-MB-231 cell growth inhibition, dose response, cytotoxicity control for RAD54 inhibitor project, CellTiter-Glo luminescence, cherry-pick (AID 651692).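 Further: 0% = median of sample compound wells and -100% = staurosporine control wells; more negative values mean stronger loss of viable cell signal.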 Particulars: MDA-MB-231 viability, 24 h; series mostly up to 26 µM; activity change, negative = growth inhibition: at the top concentration. In general terms: Cellular ATP, detected with luciferase, serves as a proxy for viable cell number.
Turning to `O=C1c2cccc3cccc(c23)C(=O)N1CCCn1ccnc1`, the “activity change, negative = growth inhibition” value was 11.9% (inactive).
The figure for `CCN1CCN(c2nc(N)c([N+](=O)[O-])c(Nc3cccc(C)c3)n2)CC1` is -7.02% (inactive); for `CCN(CC)CCn1c2ccccc2c2nc3ccc([N+](=O)[O-])cc3cc21` it is -13.4% (inactive).
The value for `CCOC(=O)c1cnc2c(C)cc(Cl)cc2c1NCCCN1CCOCC1` was 13% (inactive); that for `CCOCCCn1c(=N)c(C(=O)NCCN2CCOCC2)cc2c(=O)n3cccc(C)c3nc21` was 1.54% (inactive).
In the case of `COc1ccccc1Nc1c2ccccc2nc2ccccc12`, the “activity change, negative = growth inhibition” value is -3.7% (inactive).
Consider `CCOC(=O)c1c(NC(C)=O)sc2c(O)c(CN3CCN(CC)CC3)ccc12`, for which the “activity change, negative = growth inhibition” value was 4.29% (inactive).
`CN(C)CCN(C(=O)c1ccco1)c1nc2cc3c(cc2s1)OCCO3`: the “activity change, negative = growth inhibition” value was -3.18% (inactive).
Consider `CCCN1CCN(CCCNC(=O)c2cc3c(=O)n(C)c4ccccc4c3n2C)CC1`, for which the “activity change, negative = growth inhibition” value was -3.42% (inactive).
With `Cc1c(C)n(CCN(C)C)c2ccc(C(=O)OCCN(C)C)cc12`, the “activity change, negative = growth inhibition” value was 5.66% (inactive).
As for `Cc1cc(N2CCN(C)CC2)nc2ccc(NC(=S)NCCN3CCc4ccccc4C3)cc12`, the “activity change, negative = growth inhibition” value was -6.89% (inactive).
The value for `CCN(CC)CCN1CCN(c2cncc(-c3cccc(N)c3)n2)CC1` was 3.21% (inactive).
With `CCOC(=O)c1cnc2c(C)c(Cl)ccc2c1NCCCN1CCOCC1`, the “activity change, negative = growth inhibition” value is 7.57% (inactive).
The value for `COc1ccc2nc(C)cc(Nc3ccc(N4CCOCC4)cc3)c2c1` was 0.195% (inactive).
The figure for `CCOC(=O)c1cc(-c2ccncc2)nc2c1c(C)nn2-c1ccccn1` is -5.8% (inactive).
With `Cc1ccnc(SCC(=O)Nc2sc3c(c2C#N)CCC(C(C)(C)C)C3)n1` (centres undefined), the “activity change, negative = growth inhibition” value was 2.74% (inactive).
The figure for `COc1ccc(Nc2nc(NCC3CCCO3)c3ccccc3n2)c(OC)c1` (centres undefined) is 6.96% (inactive); for `CCN(CC)CCNc1ccc(CO)c2oc3cc(Cl)ccc3c(=O)c12` it is -9.29% (inactive); for `CCOC(=O)Nc1c2ccccc2nc2ccccc12` it is 7.91% (inactive).
For the compound `Cc1cccc(Cn2c(Sc3nc(C)cs3)nc3c2c(=O)[nH]c(=O)n3C)c1`, the “activity change, negative = growth inhibition” value was 14.1% (inactive).
The value for `COc1ccc(CCNc2c3ccccc3nc3ccccc23)cc1OC` was -1.11% (inactive).
On to `CCN1CCN(c2cc(C)c3cc(NC(=S)N4CCCCC4)ccc3n2)CC1`, for which the “activity change, negative = growth inhibition” value is -12.2% (inactive).
The figure for `CCN1CCc2c(sc(NC(=O)c3ccc(S(=O)(=O)N4CCOCC4)cc3)c2C(=O)OC)C1` is 6.6% (inactive); for `CCCC(c1nnnn1Cc1ccc(OC)cc1)N1CCN(c2ccccc2)CC1` (centres undefined) it is 11.4% (inactive).
The value for `COc1ccc(CCn2c(=N)c(C(=O)NCCN3CCOCC3)cc3c(=O)n4cccc(C)c4nc32)cc1OC` was -11.8% (inactive); that for `Cc1ccc(-c2nc(NCCCN(C)C)c3ccccc3n2)cc1` was -6.8% (inactive).
The figure for `c1ccc(-c2nnc(SCc3nc4ccccc4[nH]3)o2)cc1` is 13.1% (inactive).
`CC(C)CSc1ncc(-c2cccc(C(F)(F)F)c2)cn1`: the “activity change, negative = growth inhibition” value is 9.42% (inactive).
Turning to `Cn1c2ccc(F)cc2c2ncn(CCCN(CCO)CCO)c(=O)c21`, the “activity change, negative = growth inhibition” value was 1.71% (inactive).
The figure for `c1ccc2c(c1)[nH]c1c(N3CCN(C4CCCCC4)CC3)ncnc12` is 4.07% (inactive).
The figure for `Cc1nnc2c(N3CCN(CCO)CC3)nc3ccccc3n12` is 5.79% (inactive); for `CN(C)CCN(C(=O)c1ccc2c(c1)OCCO2)c1nc2c(Cl)cccc2s1` it is 3.6% (inactive).
On to `COc1ccc(CCNC(=O)c2cc3c(=O)n4ccccc4nc3n(CCCN3CCOCC3)c2=N)cc1OC`, for which the “activity change, negative = growth inhibition” value is 7.19% (inactive).
On to `CCN(CC)CCNC(=O)c1cc2c(=O)n(C)c3ccccc3c2s1`, for which the “activity change, negative = growth inhibition” value was -8.38% (inactive).
The figure for `CCN(CC)Cc1cc2[nH]c3c4ccc(Cl)cc4ncc3c2cc1OC` is 2.58% (inactive); for `Cc1ccc2[nH]c(=O)c3cc(C(=O)NCCN4CCN(C)CC4)sc3c2c1` it is -2.44% (inactive); for `CC1CCCCC1NC(=O)C1Cc2ccccc2CN1S(C)(=O)=O` (centres undefined) it is 1.52% (inactive).
The figure for `Cc1cccn2c(=O)c3cc(C(=O)NCCN4CCOCC4)c(=N)n(CCN4CCOCC4)c3nc12` is -3.17% (inactive).
The value for `Cc1[nH]ccc2cc3nc4ccccc4c3cc12` was -23.1% (inactive).
